# Screening results: PubChem, National Center for Advancing Translational Sciences (NCATS)
# An excerpt weighted towards active compounds, which were near 6.9% of everything screened.
# PLK1 PBD block: inhibitors of human PLK1 polo-box domain binding; P53350; Plk1 PBD binding of FITC phosphopeptide, fluorescence polarization; Potency, µM, without a hit: max response, negative = inhibition, actives largely listed as inhibitors; 2.8% of 360,000 active; AID 720504; also: series mostly up to about 57 µM; % is scaled to controls: 0 for no effect and ±100 for the full control effect; nearly all actives have a fitted effect of over 65% in size
# VDR inh: inhibitors of human vitamin D receptor | VDR-SRC2-3 peptide fluorescence polarization, 2 h | Potency, µM, inactives show max response, negative = inhibition, actives largely listed as inhibitors | 0.93% of 400,000 active | P11473; also: % is scaled to controls: 0 for no effect and ±100 for the full control effect
# Target sequence (P11473 whole entry, looked up): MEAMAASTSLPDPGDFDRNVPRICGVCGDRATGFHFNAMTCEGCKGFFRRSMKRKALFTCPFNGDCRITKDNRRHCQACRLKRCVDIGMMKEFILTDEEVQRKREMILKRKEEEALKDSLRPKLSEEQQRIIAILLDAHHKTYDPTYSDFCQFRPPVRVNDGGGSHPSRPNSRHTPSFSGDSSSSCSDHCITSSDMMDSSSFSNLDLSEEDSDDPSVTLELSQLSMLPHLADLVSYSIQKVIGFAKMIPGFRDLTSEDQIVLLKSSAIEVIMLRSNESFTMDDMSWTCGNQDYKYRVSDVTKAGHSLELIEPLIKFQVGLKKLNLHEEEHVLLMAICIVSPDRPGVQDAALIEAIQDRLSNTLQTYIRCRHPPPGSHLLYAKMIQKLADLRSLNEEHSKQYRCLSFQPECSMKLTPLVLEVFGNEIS
#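 Fluorescence polarization assay of small-molecule disruption of VDR binding to coregulator peptide SRC2-3. Compounds and controls pin-transferred, then read after 2 h incubation at ambient room temperature.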
# HP1b chromo inh: blocks HP1-beta chromodomain binding to methylated histone tails. AlphaScreen HP1-beta / biotin-H3K9me3 peptide binding. P83916. Potency, µM (series often up to 114 µM), inactives show top-dose activity change, negative = inhibition, actives largely listed as inhibitors. 0.56% of 390,000 active; also: nearly all actives have a fitted effect of over 70% in size
# Target sequence (P83916 whole entry, looked up): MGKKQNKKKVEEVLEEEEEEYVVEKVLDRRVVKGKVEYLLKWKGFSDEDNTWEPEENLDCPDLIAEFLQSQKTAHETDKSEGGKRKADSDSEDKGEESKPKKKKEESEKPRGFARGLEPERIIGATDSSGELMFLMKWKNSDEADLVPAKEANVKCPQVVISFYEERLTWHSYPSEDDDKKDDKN
#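 HP1-beta protein (50 nM final) preincubated 30 min at room temperature with biotinylated H3(1-18)K9me3 peptide (50 nM) in PBS pH 7.4, 0.01% Tween-20, then compound added for 30 min. AlphaScreen streptavidin donor/nickel chelate acceptor beads (10 ug/mL final), 30 min dark, luminescence read.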
# L3MBTL1 block: inhibitors of human L3MBTL1; Q9Y468; AlphaScreen L3MBTL1–H3K9me1 peptide binding; 0.66% of 230,000 active; Potency, µM (series often up to 57.1 µM), for inactives: at the top dose activity, negative = inhibition, usual class: inhibitors; also: % is scaled to controls: 0 for no effect and ±100 for the full control effect; nearly all actives have a fitted effect of over 60% in size
#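 Read-out is AlphaScreen signal from streptavidin donor and nickel chelate acceptor beads (10 ug/mL final each) bridging L3MBTL1 (50 nM) and biotinylated K9-monomethylated H3(1-15) peptide (75 nM), after 30 min compound exposure at room temperature.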
# JMJD2A Tudor: blocks the human JMJD2A Tudor domain. O75164. AlphaScreen JMJD2A-Tudor / H3K4me3 peptide binding. Potency, µM (doses to about 114 µM), inactives show top-dose activity change, negative = inhibition, usual class: inhibitors. 4.4% of 390,000 active. AID 504339; also: % is scaled to controls: 0 for no effect and ±100 for the full control effect; nearly all actives have a fitted effect of over 50% in size
# BAZ2B block: BAZ2B (human) inhibition; Q9UIF8; AlphaScreen BAZ2B-H3K14Ac peptide displacement; Potency, µM (doses to about 114 µM), inactives show at the highest dose activity change, negative = inhibition, hits mostly inhibitors; 4.4% of 360,000 active; AID 504333; also: % is scaled to controls: 0 for no effect and ±100 for the full control effect; nearly all actives have a fitted effect of over 60% in size
#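 Protein-peptide AlphaScreen: BAZ2B 50 nM, b-H3K14Ac 50 nM, 1x PBS pH 7.4 + 0.01% Tween-20. Preincubation 30 min RT; cpd 30 min RT (top 110 uM); beads 20 min RT, light-protected.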
# * marks the source's active call; other numbers are inactive results; ? = inconclusive; . = no result given; ! = a repeat was not active; [ ] = another dose, or the depositor's remark. Calls follow the shape of the dose curve; as a rule, active = well fitted curve in the direction sought with a large enough effect; inconclusive = small, poorly fitted or top-dose-only effect, or another doubt; inactive = no such curve, though single readings can be large; an effect the other way counts as inactive or inconclusive. Potency is read from the fitted curve at half-maximal effect.
SMILES,PLK1 PBD block,VDR inh,HP1b chromo inh,L3MBTL1 block,JMJD2A Tudor,BAZ2B block
CNC(=O)c1nnsc1S(=O)(=O)c1ccc(Cl)cc1,11.9µM*,10µM*,-14.7%,?,1.4%,-14.6%
COc1cc(OC)cc(C(=O)NC(=S)Nc2ccc(Cl)c(C(=O)O)c2)c1,-12.7%,7.7%,7.2%,1.3%,89.1µM*,?
CCCNC(=O)N(C)C[C@H]1Oc2ncc(C#CCc3ccccc3)cc2C(=O)N([C@H](C)CO)C[C@H]1C,26.7µM*,.,.,.,.,.
Cc1ccc(-n2nc(C)c3c2OC(N)=C(C#N)C3c2ccco2)cc1 (stereo not drawn),?,-18.0%,44.7µM*,?,56.2µM*,17.8µM*
O=c1c2[nH]c3ccsc3c2cnn1Cc1ccccc1F,.,.,.,.,-2.7%,.
O=C(CN1CCN(Cc2ccccc2)CC1)Nc1ccc2c(c1)CCC2,-10.0%,6.8%,22.9%,7.6%,-10.3%,-27.0%
CC(=O)Nc1cnc(-c2ccc3c(c2)OCO3)cn1,-5.5%,.,.,.,.,.
O=C(N/N=C/c1ccc(Br)cc1)c1ccc(NC(=O)c2ccccc2)cc1,0.3%,4.9%,21.9%,.,-16.5%,.
CC/C(=C\C(=O)c1cccnc1)Nc1ccc(C)c(C)c1,-8.2%,-16.6%,?,-13.7%,50.1µM*,-54.0%
CCCCCCn1c(SCCN2CCOCC2)nc2c1c(=O)[nH]c(=O)n2C,-16.8%,-15.1%,3.8%,15.6%,2.5%,-3.1%
CCNc1ccccc(C(=O)/C=C/c2ccc3c(c2)OCO3)c1=O,23.8µM*,?,?,.,56.2µM*,44.7µM*
O=C(O)/C=C\C(=O)Nc1cccc(C(=O)Nc2cccc(O)c2)c1,23.8µM*,5.1%,-6.4%,6.6%,-4.5%[11.4 µM],2.3%
C#CCOCCOCCOCCNc1nc(N2CCN(C(=O)[C@H](CCC(=O)O)n3cc([C@@H](N)CCCCN)nn3)CC2)nc(N2CCN(C(=O)[C@H](CCC(=O)O)n3cc([C@@H](N)CCCCN)nn3)CC2)n1,-7.3%,-17.1%,-9.2%,?,56.2µM*,.
CC(C(=O)O)N(c1ccccc1Cl)S(C)(=O)=O (stereo not drawn),-0.6%,-13.5%,59.4%,7.2%,-16.9%,7.5%
COc1ccc(NC(=O)CN(c2cc(C)cc(C)c2)S(=O)(=O)c2c(C)noc2C)cc1Cl,.,-2.8%,3.5%,.,-23.0%,.
CCOc1ccc(C2CC(=O)Nc3c2c(=O)[nH]c2ncnn32)cc1 (stereo not drawn),.,8.0%,9.9%,.,-14.9%,-12.0%
O=C(CCNS(=O)(=O)c1ccccc1)NNC(=O)c1csc(N2CCOCC2)n1,-1.1%,5.3%,42.7%,10.7%,-9.5%,-0.2%
CC(C(=O)Nc1ccc(Cl)cc1Cl)N1C(=O)NC2(CCCCCCC2)C1=O (stereo not drawn),2.2%,10.3%,33.4%,4.1%,2.3%,8.6%
COc1ccc2c(CC(=O)OCC(=O)Nc3ccc4c(c3)OCO4)coc2c1,16.8µM*,17.8µM*,?,.,20µM*,?
Cc1c(OCC(=O)NC(Cc2ccc(Cl)cc2)C(=O)O)ccc2c1oc(=O)c1ccccc12 (stereo not drawn),-1.2%,-11.3%,14.2%,.,-29.9%,56.2µM*
O=C1CCCC2=C1C(c1ccncc1)n1c(nc3ccccc31)N2 (stereo not drawn),26.7µM*,?,-2.7%,13.2%,56.2µM*,7.8%
CCCC(CCC(=O)Nc1cc([N+](=O)[O-])ccc1O)C(=O)O (stereo not drawn),-13.3%,7.1%,-3.7%,?,-6.3%,56.2µM*
O=c1c(-c2ccccc2)c(-c2ccccc2)oc2cc(O)cc(O)c12,-0.3%,?,-17.9%,.,?,70.8µM*
Cc1ccc(Cl)cc1N1CCN(C(=O)CCCCCn2c(=O)[nH]c3ccccc3c2=O)CC1,.,4.1%,1.6%,.,?,-20.1%
COc1ccc(CC(=O)Nc2cc(S(=O)(=O)N3CCOCC3)ccc2N2CCOCC2)cc1OC,-6.3%,-14.7%,-0.3%,.,-9.1%,.
SMILES,PLK1 PBD block,VDR inh,HP1b chromo inh,L3MBTL1 block,JMJD2A Tudor,BAZ2B block
Nc1n[nH]c(N)c1N=Nc1ccccc1F,-1.8%,11.5%,6.2%,.,?,?
CC(=O)c1ccc(-c2nc3ccccc3n2C)o1,-6.6%,7.2%,19.4%,-3.1%,-6.0%,7.0%
Cc1cc2c(s1)c1cnn(Cc3c(F)ccc(F)c3F)c(=O)c1n2C,.,.,.,.,-5.5%,.
COc1ccc(-n2c(=O)c(-c3cn(C)c4ccccc34)nc3cncnc32)cc1,.,-16.6%,.,.,.,.
NCCn1oc(=O)[nH]c1=O,.,13.0%,.,.,.,.
c1ccc(CN2CCN(c3nc(NCc4ccco4)c4ccccc4n3)CC2)cc1,3.6%,-8.6%,-15.8%,.,?,50.1µM*
C=CCNCCCCOc1ccc(OCc2ccccc2)cc1,-10.2%,5.1%,-21.7%,-11.5%,35.5µM*,50.1µM*
Cc1ccc2nc(-c3ccccn3)c(Nc3ccccc3C)n2c1,-13.5%,-6.6%,-21.1%,.,44.7µM*!,20µM*
Cc1ccc(NC(=O)c2cc(C)nc3c2c(C)nn3-c2cccc(Cl)c2C)c(C)c1,.,-2.5%,11.4%,.,-9.1%,9.1%[57.1 µM]
O=C(Nc1cccc(Cl)c1)N1CCN2C(=O)c3ccccc3C12c1ccccc1 (stereo not drawn),11.9µM*,-13.6%,-11.5%,1.0%,-34.2%[11.4 µM],6.3%[57.1 µM]
COc1ccc(/C(O)=C2/C(=O)C(=O)N(c3ncccn3)C2c2ccc(C(C)(C)C)cc2)cc1 (stereo not drawn),.,.,.,.,.,-5.9%
O=C(/C=C/c1ccc2c(c1)OCO2)c1cccs1,.,20µM*,.,.,.,.
Cc1cccc(/C=N/NC(=O)c2ccncc2)n1,-1.1%,4.3%,68.1%,.,-12.4%,10.3%
CCOc1ccccc1NC(=O)Nc1cc2c(cc1N1CCCCC1)n(CC)c(=O)n2CC,.,-1.0%,?,.,?,?
COc1ccc(N2CCN(C(CNC(=O)C(=O)NCCc3ccccc3)c3cccnc3)CC2)cc1 (stereo not drawn),.,2.2%,39.4%,.,-17.8%,-2.4%
CCOc1ccc(CCNC(=O)CSc2n[nH]c(N)n2)cc1OCC,?,-30.6%,?,.,17.8µM*,-23.3%
CCN(CC)c1ccc2cc(-c3nc4ccccc4[nH]3)c(=O)oc2c1,26.7µM*,-4.9%,163.0%,5.8%,4.9%,18.6%
COc1ccc(CN(C(=O)/C=C/C(=O)c2ccc(OC)cc2O)C(C(=O)NC2CCCCC2)c2ccncc2)cc1 (stereo not drawn),-1.4%,-21.8%,-20.7%,2.4%,-20.4%,?
CCC1=NN2C(=N)/C(=C\c3ccc(OCCOc4ccccc4OC)cc3)C(=O)N=C2S1,?,8.1%,15.5%,1.3%,-7.5%,-32.9%
